Experimental data taken from the supplement of paper PMC6555819.

Key:
Experiment in all cases: PBM binding z-score (relative to random genomic background probes); higher = stronger binding; sequences stand for … in GC…GCGATTGACAGCGTAGAATGAAGG
[1] = system: RARb homodimer (NR concentration 270 nM)
Method in brief: (§1)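 Probes were double-stranded and carried 34-nt variable regions with direct-repeat seeds, single-nucleotide variants, half-site ablations and random human genomic background sequences, printed on custom Agilent 4×180K protein-binding microarrays. Arrays were incubated 1 h with ligand-free nuclear receptor dimers in PBS pH 7.4, 2% milk, 0.02% Triton X-100, 1 mM DTT, 0.2 mg/mL BSA and 0.4 mg/ml salmon testes DNA. Antibodies against each partner (one per run) detected binding, and scanned fluorescence was regression-normalized. Binding z-scores use the random background probes as reference.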

[2] = system: RARg:RXRa (NR concentration 270 nM, RXRa partner concentration 90 nM)
Method in brief: as §1

[3] = system: RARg homodimer (NR concentration 270 nM)
Method in brief: as §1

[4] = system: RXRa DBDmut IVT, anti-RXR (DBD mutation: RXRa K156A/R161A, NR concentration 90 nM)
Method in brief: as §1

[5] = system: RXRa homodimer (NR concentration 180 nM)
Method in brief: as §1

[6] = system: THRa:RXRa (NR concentration 90 nM, RXRa partner concentration 90 nM)
Method in brief: as §1

[7] = system: THRa homodimer (NR concentration 90 nM)
Method in brief: as §1

[8] = system: VDR:RXRa (NR concentration 270 nM, RXRa partner concentration 90 nM)
Method in brief: as §1

[9] = system: VDR homodimer (NR concentration 270 nM)
Method in brief: as §1

Sequence	PBM binding z-score [1]	PBM binding z-score [2]	PBM binding z-score [3]	PBM binding z-score [4]	PBM binding z-score [5]	PBM binding z-score [6]	PBM binding z-score [7]	PBM binding z-score [8]	PBM binding z-score [9]
GCTGCTAGGTCAGGTTGGTCAGCTCACGGGTACG	2.66	2.78	3.52	0.658	1.28	1.84	0.901	0.52	0.536
CCTCGGAGGACAACAGGAGGTCAGTGCTGCCAGA	3.56	3.16	3.22	0.309	1.28	2.64	0.965	1.59	1.21
CCTGTTAGTTGACCATAAGGGCAACCGAAGCTCG	2.14	1.2	0.916	0.329	0.511	1.88	1.5	0.474	0.539
GCTGCTAGGTCAGGTGGGTCAGCTAACGGGTACG	3.64	3.41	4.26	0.0363	2.07	2.57	0.719	2.75	0.861
AGTCTAAGTTCATCTAGGTAACGTAAGATATGCT	2.48	3.58	4.02	4.94	2.6	2.9	0.767	4.65	5.9
CCGACTGGTGCAAAGGTTACCATACTCAGTACGA	2.08	2.07	1.32	0.63	2.93	1.45	0.0703	1.74	0.351
CGTCAAAGTTCTACTAAGGTAACGTAAAGCACGC	0.428	0.172	0.53	0.53	0.138	3.7	1.49	0.34	0.165
CCTATTAGTTGACCATAAGGGCAATCGAAGCTCG	1.72	1.12	1.22	0.557	0.516	1.47	1.18	0.713	1.13
CCTGCTAGGTCAATGGCCAGCTAAAGCAGCTCGC	2.64	3.43	3.65	1.05	1.79	1.98	0.178	0.561	-0.525
ACAGACAGGTGGTGAAGGTAACTCAGGCTATCAT	0.218	0.00728	-0.0161	-0.443	0.0945	0.769	0.206	-0.0297	-0.381
TCTCGGAGGACCCGAAAGGTCAGAGCTCGACATC	4.21	3.92	4.15	0.325	4.04	2.75	0.369	2.45	0.435
TCGAGTAGGTTAGTCGGGGCAGTCAGCCAACATA	0.699	-0.199	0.0307	0.125	-0.226	0.854	-0.302	0.666	-0.321
CCTACTGGGCCAAAAAGGTCATCGATGCCGATAA	4.84	5.18	4.77	0.518	5.25	3.28	0.651	4.79	1.99
CCTACAGGGCCATCAGGTCATTGATATCAACGTT	2.75	2.63	2.35	0.562	1.63	3.26	2.79	2.48	1.45
TCTTATAGGTAAAGGTGAAAGTCGAACGATATGA	1.59	1.84	1.45	1.1	2.43	1.39	0.153	1.25	0.315
CGAACGAGGGCGTGAGTTGATAGCAAATGCCGAT	-0.277	0.0501	-0.0612	1.36	0.221	0.142	-0.691	0.224	0.785
ACAGACAGGTGAGTGAAGGTAACTCATCTGGACG	-0.00809	0.205	0.564	-0.622	0.146	1.57	-0.651	-0.347	-0.803
CGTCCAAGGTCAGAGAGGTTAGTGAATGCCGAGT	3.85	4.7	5.08	2.6	3.73	3.45	1.87	5.8	2.96
ATCTCTAGGTAAGCCTCAGTTCAGTGAAGAACGC	0.726	0.273	0.0936	0.247	0.103	0.985	1.15	0.546	1.21
GGGACGAGGGCAAAGTTGATAGCATCTGTCGACG	1.44	2.17	1.98	2.35	1.9	1.52	0.0608	1.47	1.85
TCGAGTAGGTTAGGGACATTCAGAATGGCGTCGA	0.458	0.15	0.37	0.229	0.221	2	0.953	-0.0636	0.358
CAAACTAGGTCAAGGTCAAAGTCGGTTTGTGCCA	5.13	6.18	6.97	3.21	6.34	4.35	3.74	5.23	4.46
AGAACGAGGGCAATGCGTTGATAGCACGGGTGGC	0.934	1.05	1.65	1.2	0.834	0.775	-0.0819	1.16	1.17
GTACCAAGGTGAATTGGTCGTTGATGAGTAGGCG	0.471	0.331	0.444	-0.385	0.215	1.17	0.25	-0.409	-0.534
GGAACGAGGGCATTCGAGTGGATAGCATGGCGAT	0.402	0.904	1.23	2.83	0.651	1.69	-0.704	1.32	1.87
ACTATTAGTTGAGACGAGGTCAACCGATAGGTTG	4.05	3.81	3.37	1.57	4.82	4.73	3.82	4.47	3.21

Sequence	PBM binding z-score [1]	PBM binding z-score [2]	PBM binding z-score [3]	PBM binding z-score [4]	PBM binding z-score [5]	PBM binding z-score [6]	PBM binding z-score [7]	PBM binding z-score [8]	PBM binding z-score [9]
CCGACTTGGGCATAAGGTTACCATAAGCCAGCCC	0.962	0.45	0.236	-0.0632	0.906	1.84	1.27	-0.311	-0.535
CAAACTTGGTCAAGAGGTCAAAGTCCGCTTCCCG	4.85	5.94	4.95	2.03	6.1	3.78	1.66	5.4	3.57
TAGCCTAGGTCAAATCGGGCCAGTATACGCTATA	2.7	4.3	4.47	0.997	3.31	4.59	0.89	2.7	0.378
TCATATAGGTAATACAGGTGAGAGTCGGCATCTA	0.373	0.339	0.708	1.4	0.681	0.631	0.164	0.85	0.172
CAAACTAGGTCACCAAAGGTCAAAGTCGAATGAC	5.94	7.87	8.54	2.57	7.91	5.17	2.46	6.93	3.85
GCTAGCAGGCCAATTGGGTCACTCAATGACGGGC	1.94	1.01	1.15	-0.58	0.841	1.66	0.0976	0.89	-0.328
AATACTGGGTCATCGTAGGCCAGAGTACGCACAG	3.24	3.52	3.91	0.934	3.11	3.85	0.749	2.49	1
ACTAGCTGGCCAAGTTTGGGTCACTCAAACAAAG	1.35	0.786	0.564	-0.366	0.323	1.82	0.793	0.228	-0.123
TAGCCTAGGTCATTGGGGCAGTATAGTACGCATC	3.31	3.93	4.23	1.67	2.99	2.96	1.28	3.19	1.8
ATATTTAGGTTACATCCGGGTCATTCAGGCTATG	3.1	3.51	2.31	1.39	3.32	4.1	3.84	4.13	3.54
TCTTGTAGATCAATAGAGGTTCAGAAAGTGCGCT	0.168	0.234	0.116	0.728	0.478	0.501	-0.823	1.65	1.37
CGAACGAGGGCATGAGTTGATACCAAATGCCGAT	1.11	1.48	1.6	2.37	0.992	1.37	-0.127	1.83	1.57
CTACCAAGGTGAACAAGGTCGTTGAATACTATTC	2.13	1.97	1.95	1.24	1.98	3.25	1.83	5.99	2.1
CCGACTGGGGAAAGGTTACCATAACGCACAGCCA	1.86	1.66	0.984	-0.493	2.28	1.13	-0.224	0.901	-0.242
CAAACTAGGTCAAGAGGTCACAGTCCGCTTCCCG	5.76	7.87	7.83	2.79	7.55	4.57	3.21	5.92	3.7
AATACAGCGTCATCGTAGGCCAGAGTACGCACAG	-0.094	-0.121	0.174	-0.495	-0.0638	0.55	-0.659	-0.373	-0.00282
TGAATGAGGATATAAGATCAGGGAACGTTGCAAA	-0.689	0.125	0.402	-0.562	0.189	0.534	-0.316	-0.113	-0.0248
TTCCCAAGGTGAAGGTCGTTGATCCCTCTGTAGA	1.87	1.35	1.04	-0.0232	1.74	2.52	1.11	1.22	0.952
ATCTCTAGGTAGGACTCAGTTCAGTGAAGAACGC	0.778	0.159	0.0916	0.747	0.071	0.569	0.909	0.756	1.66
GTACCAAGGTGAATAGGTCGTCGATGAGTAGGCG	2.07	2.91	1.67	-0.36	2.1	2.11	0.363	0.97	-0.13
CCTCGGAGGACTGAAGGTCAGAGCTGTCCGCTTT	2.67	2.13	1.87	-0.27	1.46	1.66	-0.417	0.567	-0.325
TATACAGGGTCAAAAGCCAGAGTACGAATGTCGA	2.74	4.82	4.2	2.54	5.88	3.04	0.446	4.1	2.71
CCTAGCAGGCCGGGGTCACTCAAGCATTTCGCTT	3.68	4.98	3.6	1.99	6.81	3.89	2.05	4.94	3.75
GCTGCTAGGTCAGGTTGGTCAGCAAACGGGTACG	2.84	2.72	3.54	0.377	1.03	1.92	0.409	0.616	0.182
ATCTCTAGGTAACAAGTTCTGTGAAAGAGAGGAC	0.522	0.565	0.579	0.302	0.105	1.12	0.878	0.359	0.424
ATCTCTAGGTAAAGATAGTTCAGTCAATGCAAAT	0.999	0.494	0.808	0.26	0.151	0.889	-0.0396	0.723	0.66
